Experimental findings from the supplement of paper PMC11577813, “Eurasian spruce bark beetle detects lanierone using a highly expressed specialist odorant receptor, present in several functional sensillum types” (BMC Biology, 2024) are described below.

± gives the standard deviation of the averaged measurements.

This test relates to lanierone-responsive B-neuron OSN class (ItypOR36). In words: net action potential response of lanierone B-neuron (blank-subtracted) (spikes/s (Hz)); higher = stronger excitation. The conditions noted are these: 10 µg on filter paper, neuron: B neuron (small spike amplitude). How it is done:
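Single sensillum recordings from antennal olfactory sensilla of live adult Ips typographus. Each compound was 10 µg in paraffin oil, delivered as a 0.5 s puff. Net response = spikes in the first 0.5 s of response minus the 0.5 s pre-stimulus count, doubled to give Hz, with blank response subtracted. Values are for the small-spike lanierone-responsive B-neuron (putatively expressing ItypOR36), recorded in sensilla co-housing the A-neuron class; N = 1-4, averaged.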

Where [1] appears, read: co-localized A-neuron class: (4S)-cis-verbenol.
The mark [2] stands for this setting: co-localized A-neuron class: (5S,7S)-trans-conophthorin.
Setting [3] is: co-localized A-neuron class: (+)-isopinocamphone.
Setting [4] is: co-localized A-neuron class: (+)-trans-4-thujanol.
The mark [5] stands for this setting: co-localized A-neuron class: ipsdienol.
Where [6] appears, read: co-localized A-neuron class: myrcene.
Setting [7] is: co-localized A-neuron class: p-cymene.

With `COc1ccc(C)cc1OC` [3,4-Dimethoxytoluene], the “net action potential response” value under setting [1] was 5.33 ± 11; the “net action potential response” value under setting [2] amounted to 0 ± 7.2; the “net action potential response” value under setting [3] came out at 1.33 ± 2.3; the “net action potential response” value under setting [4] was -1.5 ± 3.4; the “net action potential response” value under setting [5] turned out to be 2 ± 6; the “net action potential response” value under setting [6] stood at 2. The “net action potential response” value under setting [7] was -2 ± 6.9.
On to `OCCc1ccccc1` [2-Phenylethanol], for which the “net action potential response” value runs as follows: under setting [1], -4 ± 2; under setting [2], -3 ± 3.8; under setting [3], 2 ± 3.5; under setting [4], 1 ± 3.5; under setting [5], -3.33 ± 11; under setting [6], 2. Besides, the “net action potential response” value under setting [7] amounted to 6 ± 10.
As for `C=CCc1ccc(OC)c(OC)c1` [Eugenol methyl ether], the “net action potential response” value is 0 ± 8.7 under setting [1]; -3 ± 5 under setting [2]; 4.67 ± 9 under setting [3]; -2 ± 1.6 under setting [4]; -1.33 ± 5 under setting [5]; 0 under setting [6]. Further, the “net action potential response” value under setting [7] is -3.33 ± 9.4.
Turning to `C=C1CCC2(C(C)C)CC12` (racemic) [(±)-Sabinene], the “net action potential response” value under setting [1] worked out at 0.667 ± 6.4; the “net action potential response” value under setting [2] was -1.33 ± 1.1; the “net action potential response” value under setting [3] is -1.33 ± 2.3; the “net action potential response” value under setting [4] was found to be 0.5 ± 1.9; the “net action potential response” value under setting [5] turned out to be 1.33 ± 9.2; the “net action potential response” value under setting [6] was -4. For the same compound, the “net action potential response” value under setting [7] was -4 ± 5.3.
As to `C[C@H]1C(=O)C[C@H]2C[C@@H]1C2(C)C` [(-)-Pinocamphone], the “net action potential response” value under setting [1] is -2 ± 2; the “net action potential response” value under setting [2] is -4 ± 8.7; the “net action potential response” value under setting [3] is -1.33 ± 1.1; the “net action potential response” value under setting [4] is 1 ± 3.8; the “net action potential response” value under setting [5] was determined as 0 ± 6; the “net action potential response” value under setting [6] was 4. Further, the “net action potential response” value under setting [7] was -2 ± 3.5.
Turning to `CCCCCCO` [1-Hexanol], the “net action potential response” value was -0.667 ± 3.1 under setting [1]; 0.5 ± 3.4 under setting [2]; -1.33 ± 1.1 under setting [3]; 0 ± 1.6 under setting [4]; 2 ± 2 under setting [5]; -6 under setting [6]. Besides, the “net action potential response” value under setting [7] is -2.67 ± 6.1.
